# Sampled rows, rich in hits. Any-hit rate of the full collection: about 0.88%.
# IL-2 act: activates IL-2 in a cell-based reporter assay; activation, % (series mostly up to about 46 µM); 360,000 tested, 0.065% active; AID 652025; IL-2 activation reporter assay, cell-based qHTS; stimulated with anti-CD3/CD4/CD28 beads; in transgenic mouse T cells; in the data active = activation above about 50%; inconclusive = mostly about 30% to 49%; note: 0% is about no effect
#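 Screening format: compound pinned onto unstimulated transgenic mouse T cells, 60 min incubation, then anti-CD3/anti-CD4/anti-CD28 bead stimulation for 18 hours at 37 degrees C, followed by EGFP and DsRed detection.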
# Epigenetic reg: regulators of epigenetic silencing causing reporter derepression in mouse cells; murine LDR cells, GFP reporter derepression, 30 h; Potency, µM (titrated, usually from 53.9 µM), for the others: at the highest dose GFP activation, usual class: activators; 280,000 tested, 0.2% active; AID 1865; note: potency is the fitted concentration of half-maximal effect; % of control where 0% means no effect; nearly all actives have a fitted effect of over 60% in size
#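 Reporter derepression read as number of fluorescent GFP-positive objects, 20-120 um in size, counted by laser-scanning cytometer. Mouse LDR line with an epigenetically silenced CMV-GFP locus; compound incubation 30 h, 37 C.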
# TRHR agonist: activates the human TRH receptor; P34981; TRHR cells, calcium flux fluo-8, FDSS agonist mode; activation, % at 2 µM; 360,000 tested, 0.18% active; AID 493084; in the data active = activation above about 30%; note: 0% is about no effect
#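 TRHR-expressing cells loaded with fluo-8 calcium dye; 23 nL library compound pin-transferred, kinetic FDSS fluorescence (Ex 480/Em 530) recorded about 180 s for agonist-induced calcium release, before a 10 nM TRH EC20 addition for potentiator mode.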
# MBNL1 CUG block: blocks human MBNL1 binding to CUG repeat RNA | Potency, µM (top dose mostly 57.5 µM), without a hit: at the top dose activity change, negative = inhibition, most hits filed as inhibitors | TR-FRET MBNL1-His/biotin-(CUG)12 binding, 665/545 ratio | 280,000 tested, 0.036% active; active = well fitted inhibition curve with a large enough effect in the signal ratio, with a control signal flat, not every such curve was filed as active; inconclusive = small, poorly fitted or top-dose-only effect, or effect the other way, or a change in a side signal; inactive = no such curve, though single readings can be large or run the other way; the % refers to the signal ratio; note: potency is the fitted concentration of half-maximal effect; % is set by controls: 0 for no effect and ±100 for the full control effect
#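 Compounds (final 92 nM to 58 uM) are added to His-tagged MBNL1 and biotin-(CUG)12, then terbium anti-His antibody and streptavidin-XL665 (5 nM final). After 60 min at room temperature, the 665/545 nm ratio is read.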
# CBFb RUNX1 block: inhibitors of human CBF-beta and RUNX1 interaction; Q01196+Q13951; AlphaScreen CBFb-His/RUNX1-biotin binding, biochemical; Potency, µM (doses to about 59.8 µM), for inactives: at the top dose activity, negative = inhibition, most hits filed as inhibitors; 230,000 tested, under 10 active; AID 1477; note: % of control where 0% means no effect
# Target sequence (Q01196 whole entry, looked up): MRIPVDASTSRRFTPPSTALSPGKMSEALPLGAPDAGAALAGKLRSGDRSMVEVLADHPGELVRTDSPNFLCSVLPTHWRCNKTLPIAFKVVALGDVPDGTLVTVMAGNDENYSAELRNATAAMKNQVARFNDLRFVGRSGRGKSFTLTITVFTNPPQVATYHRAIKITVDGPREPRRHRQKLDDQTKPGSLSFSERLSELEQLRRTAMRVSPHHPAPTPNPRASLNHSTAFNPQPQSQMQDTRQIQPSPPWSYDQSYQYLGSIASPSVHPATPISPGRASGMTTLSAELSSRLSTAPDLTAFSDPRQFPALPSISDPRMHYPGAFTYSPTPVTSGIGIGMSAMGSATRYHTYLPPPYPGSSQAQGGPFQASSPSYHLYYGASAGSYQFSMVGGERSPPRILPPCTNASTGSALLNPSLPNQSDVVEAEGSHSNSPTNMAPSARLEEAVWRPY
# Target sequence (Q13951 whole entry, looked up): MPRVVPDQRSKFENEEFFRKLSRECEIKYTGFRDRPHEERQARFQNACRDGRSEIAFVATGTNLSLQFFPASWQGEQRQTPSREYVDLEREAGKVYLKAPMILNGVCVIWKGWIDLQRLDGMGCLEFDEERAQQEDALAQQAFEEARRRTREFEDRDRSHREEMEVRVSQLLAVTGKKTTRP
#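 AlphaScreen proximity signal reports loss of binding between His-tagged CBF-beta and biotin-labelled RUNX1, each at 30 nM. Proteins are pre-associated for 20 minutes, compounds added for 15 minutes, then beads for 90 minutes, all at ambient temperature.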
# TRHR PAM: allosteric enhancers of human TRH receptor | AID 493056 | TRHR cells, fluo-8 calcium fluorescence, EC20 TRH enhancement | 360,000 tested, 0.66% active | P34981 | enhancement, % at 2 µM; in the data active = enhancement above about 30%; note: 0% is about no effect
#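 TRHR-expressing cells loaded with fluo-8 calcium dye were read kinetically (ex 480/em 530) during compound addition, then stimulated with an EC20 of TRH (10 nM final). Enhancement of the Gq-mediated intracellular calcium response was scored.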
# * = called active by the depositor; ? = inconclusive; / = no result shown; ! = not confirmed by another sample; [ ] = remark or other dose. Unless noted, calls come from the whole dose curve; as a rule, active = well fitted curve in the direction sought with a large enough effect; inconclusive = small, poorly fitted or top-dose-only effect, or another doubt; inactive = no such curve, though single readings can be large; an effect the other way counts as inactive or inconclusive.
SMILES,IL-2 act,Epigenetic reg,TRHR agonist,MBNL1 CUG block,CBFb RUNX1 block,TRHR PAM
CCN(CC)CCN1C(=O)C(=O)/C(=C(/O)c2c(C)[nH]c(C(=O)OC)c2C)C1c1ccco1 (stereo unspecified),-2,1%,0,15%,5%,30*
Cc1c(Cl)cccc1NC(=O)Cn1c(=O)n(Cc2ccco2)c(=O)c2oc3ccccc3c21,/,?,0,/,/,3
COc1ccc(CCNC(=O)CCn2c(=O)c3ccccc3n(CC(=O)Nc3ccccc3F)c2=O)cc1OC,/,-2%,1,/,/,7
COc1cc(N2CCCC2)c(OC)cc1/C=C(/C#N)c1ccc(Br)cc1,5,3.2µM*,8,2%,-7%,1
O=C(CCCN1C(=O)c2ccccc2C1=O)N1CCOCC1,1,0%,0,-1%,9%,33*
COc1cccc(C(=O)NCC(=O)OCc2cc(=O)n3c(C)csc3n2)c1,/,0%,0,/,/,34*
Cc1ccc(SCc2cc(=O)[nH]c(Nc3nc(C)c4ccc(C)cc4n3)n2)cc1,-1,-1%,0,/,5%,-12
CC(NC(=O)c1noc2c1CCCCC2)c1ccccc1 (stereo unspecified),-2,0%,2,-2%,2%,30*
CCOc1ccc(OCC)c(S(=O)(=O)n2cnc(C)c2)c1,0,/,0,-12%,/,32*
O=C1c2cccc3c(O)ccc(c23)C(=O)N1Cc1ccccc1,1,0%,154*,49%,18%,40*
O=C(NCc1ccccc1Cl)c1ccc(CS(=O)(=O)c2ccc(Br)cc2)o1,/,-1%,0,/,/,40*
CC(C)(C)OC(=O)Cc1nnc(C(C(=O)OCc2ccccc2)c2ccccc2)o1 (stereo unspecified),/,/,1,/,/,0
C=C1CCN(C(Cc2ccccc2)C(=O)O)S(=O)(=O)c2ccccc21 (stereo unspecified),/,/,/,/,2%,/
Cc1cc2oc3c(c(=O)c2cc1C)C(c1ccc(F)cc1)N(CCCN1CCOCC1)C3=O (stereo unspecified),1,4%,-1,29%,-1%,37*
Cc1ccc(CNC(=O)c2ccc(-c3nc(CS(=O)(=O)c4ccc(C)cc4)c(C)o3)cc2)cc1,/,0%,0,/,/,5
COc1cc(OC)c(N(C)C(=O)CCNC(=O)Cn2cnc3ccccc3c2=O)cc1Cl,-1,0%,-1,-4%,5%,30*!
O=C(C[n+]1cccc2ccccc21)c1ccc([N+](=O)[O-])cc1,1,6%,1,?,-6%,1
CCN(CC)C(=O)c1ccc2c(c1)N(Cc1ccccc1)C(=O)CS2=O (stereo unspecified),-1,-1%,0,-7%,17%,33*
CN1C[C@H](C(=O)N[C@]2(C)O[C@]3(O)[C@H]4CCCN4C(=O)[C@H](Cc4ccccc4)N3C2=O)C[C@H]2c3cccc4[nH]cc(c34)C[C@@H]21,/,0%[16.9 µM],/,/,-12%[21.7 µM],/
O=[N+]([O-])c1ccc(N/N=C/c2c[nH]c3ccccc23)cc1,2,14µM*,32*,?,-18%,-3
O=C(COC(=O)c1cc(=O)[nH]c2ccccc12)c1ccc(Br)cc1,3,6%,-2,11%,6%,-4
CC1(C)C2([N+](=O)[O-])CN(CCO)CC1([N+](=O)[O-])CN(CCO)C2,0,-1%,1,-7%,-2%,-4
CCC(C)c1ccc(S(=O)(=O)Nc2cccnc2)cc1 (stereo unspecified),1,/,0,-5%,/,10
CO[C@@H](CCOCc1ccccc1)C[C@H]1O[C@H](C(=O)OC(C)C)C=C[C@@H]1C,/,1%,/,/,5%,/
Cc1oc(-c2cccc(C(F)(F)F)c2)nc1CN1CCOCC1,0,11µM*,0,12%,-24%,17
SMILES,IL-2 act,Epigenetic reg,TRHR agonist,MBNL1 CUG block,CBFb RUNX1 block,TRHR PAM
COc1ccccc1NC(=O)c1sc2nc3c(cc2c1N)CN(Cc1ccccc1)CC3,/,13%,0,/,/,2
CCn1c(CNC(=O)C23CC4CC(CC(C4)C2)C3)nnc1SCC(=O)Nc1ccc(F)cc1,/,1%,0,/,/,-5
CC(C)(C)OC(=O)NCC(=O)NNC(=O)c1nc2ccccc2[nH]1,/,/,1,/,/,2
Cc1ccc(C(=O)NCC(=O)OC(C(=O)Nc2cc(C(F)(F)F)ccc2Cl)c2ccccc2)cc1 (stereo unspecified),/,/,3,/,/,-10
O=S(=O)(c1ccc2c(c1)OCCO2)N1CCN(S(=O)(=O)c2ccc3nc(Cl)c(Cl)nc3c2)CC1,/,/,-1,/,/,1
Cc1c(F)cccc1NC(=O)CCC(=O)O,-2,3%,0,1%,5%,-2
COc1cc(OC)cc(-c2c(-c3cccs3)c3cc(-c4ccc5cc[nH]c5c4)ccc3n2C)c1,0,/,0,/,/,-4
COc1ccc2oc(=O)c(-c3nnc(NCc4ccco4)s3)cc2c1,0,17%,4,?,5%,-3
O=C(COC(=O)c1cc(=O)[nH]c2ccc(Br)cc12)c1ccccc1,-1,1%,-2,58%,7%,33*
CCN1C(=O)c2cccc3c(S(=O)(=O)NCc4ccccc4)ccc1c23,0,/,-1,/,/,-4
COc1cc(/C=C(\C#N)c2nc3c(s2)CCCC3)ccc1O,/,?,40*,28%,-7%,4
Cc1cc(=O)[nH]c(SCC(=O)Nc2ccc3c(c2)OCCO3)n1,0,2%,0,9%,-2%,32*
COC(=O)Cc1c(C)c2ccc(OCC(=O)N(C)C)cc2oc1=O,-2,3%,1,8%,-2%,30*
N#C/C(=C/c1ccc(N2CCOCC2)o1)C(=O)Nc1ccccc1,?,?,90*,?,-9%,10
O=C(NCCCN1CCOCC1)C(=O)NCC1CCCO1 (stereo unspecified),0,0%,0,-18%,-4%,1
CCCCCn1cc2c(c1-c1ccccc1Br)c(=O)n(C)c(=O)n2C,/,0%,-2,/,/,-5
COC(=O)c1ccc(C(=O)NC2CCCc3c2cnn3-c2ccc(C)c(C)c2)cc1 (stereo unspecified),0,/,0,0%,/,35*
Cc1cc(C)c(NC(=O)C(C)n2nc(C)c3sc4ccccc4c3c2=O)c(C)c1 (stereo unspecified),/,8%,1,/,/,-2
COc1ccccc1NC(=O)C1CCCN(c2ncnc3c2nc2n3CCCCC2)C1 (stereo unspecified),-2,/,-1,-7%,/,1
CCCN1C(=O)CC(c2ccco2)Sc2ccccc21 (stereo unspecified),-1,2%,0,0%,-9%,-2
Cc1ccc(/C=C2/NC(=O)N(Cc3ccccc3)C2=O)s1,159*,25µM*,-3,5%,-3%,-2

# Bioassay records from PubChem.
